Screening data deposited in PubChem BioAssay by National Center for Advancing Translational Sciences (NCATS).
Hits are enriched below; roughly 9% of the tested compounds scored in any of these assays.
HPGD block – qHTS Assay for Inhibitors of HPGD (15-Hydroxyprostaglandin Dehydrogenase). purified HPGD, NADH fluorescence kinetic, PGE2 substrate. hit rate 4.3% among 150,000. Potency, µM, for the others: at the top dose activity change, negative = inhibition, usual class: inhibitors. 15-hydroxyprostaglandin dehydrogenase [NAD(+)] (Homo sapiens), P15428; also: potency is read from the fitted curve at half-maximal effect
Target sequence (P15428 whole entry, looked up): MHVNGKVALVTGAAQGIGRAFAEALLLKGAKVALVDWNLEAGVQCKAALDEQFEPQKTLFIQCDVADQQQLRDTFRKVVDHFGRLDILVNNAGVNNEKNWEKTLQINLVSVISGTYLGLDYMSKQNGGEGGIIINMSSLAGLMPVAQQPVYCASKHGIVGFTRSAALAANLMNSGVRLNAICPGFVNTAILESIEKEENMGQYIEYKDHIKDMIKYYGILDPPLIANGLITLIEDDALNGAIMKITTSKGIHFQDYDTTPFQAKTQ
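20 nM HPGD preincubated 15 min at room temperature with compound in 50 mM Tris-HCl pH 8, 0.01% Tween 20. Started with 1 mM NAD+ and 30 uM prostaglandin E2; NADH fluorescence (360/450 nm) read 5 times over 30-s intervals, last minus first.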
IMPase cell inh – qHTS Assay for Identifying the Cell-Membrane Permeable IMPase Inhibitors; Inositol monophosphatase 1 (Rattus norvegicus), P97697; CHO-M1 cells, IP1 accumulation, HTRF TR-FRET ratio; inhibition (IP1 accumulation), % at 46.1 µM; 120,000 tested, under 10 active; active = well fitted curve in the direction sought with a large enough effect in the signal ratio, not every such curve was filed as active; inconclusive = small, poorly fitted or top-dose-only effect, or a change in a side signal; inactive = no such curve, though single readings can be large or run the other way; the % refers to the signal ratio;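 also: cells stimulated with carbachol in lithium chloride buffer; plate controls were DMSO basal wells for no effect and reference inhibitor wells for full effect; higher means more IMPase inhibition seen as more IP1 and lower FRET ratio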
Target sequence (P97697 whole entry, looked up): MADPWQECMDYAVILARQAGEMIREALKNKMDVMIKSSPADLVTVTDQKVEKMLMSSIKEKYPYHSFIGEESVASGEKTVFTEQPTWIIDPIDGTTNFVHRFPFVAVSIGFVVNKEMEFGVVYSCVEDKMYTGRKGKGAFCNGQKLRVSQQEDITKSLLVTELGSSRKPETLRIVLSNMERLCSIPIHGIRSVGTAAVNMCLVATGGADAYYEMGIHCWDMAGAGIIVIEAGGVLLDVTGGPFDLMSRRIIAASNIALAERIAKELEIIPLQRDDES
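Elevated IP1 in lysates lowers TR-FRET signal (665/620 ratio and 620 channel reported). Cells were CHO-M1, given carbachol (50 uM as added) plus 50mM LiCl, pH 7.4, 30 min, 37C; compounds titrated up to 46 uM; AC50 by Hill equation.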
ALDH1A1 block – qHTS Assay for Inhibitors of Aldehyde Dehydrogenase 1 (ALDH1A1); Purified ALDH1A1, NADH fluorescence, propionaldehyde substrate; Potency, µM (titrated, usually from 75.3 µM), for inactives: at the top dose activity, negative = inhibition, most hits filed as inhibitors; AID 1030, 2008; hit rate 7.3% among 220,000;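 also: potency is read from the fitted curve at half-maximal effect; plate controls were no enzyme wells and a reference inhibitor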
* marks the source's active call; other numbers are inactive results; ? = inconclusive; . = not tested or not shown; [ ] = another dose, or the depositor's remark. Unless noted, calls follow the shape of the dose curve; as a rule, active = well fitted inhibition curve with a large enough effect (not every such curve was filed as active); inconclusive = small, poorly fitted or top-dose-only effect, or another doubt; inactive = no such curve, though single readings can be large or run the other way. Unless noted, % is scaled to controls: 0 for no effect and ±100 for the full control effect.

SMILES	HPGD block	IMPase cell inh	ALDH1A1 block
O=c1c(-c2cccc3ccccc23)[n+]([O-])c2ccccc2n1O	-11%	0	-2%
COc1ccc(C2=NN(CCC(=O)NCc3cccs3)C(=O)CC2)cc1	.	.	-6%
CCCc1nn(-c2ccccc2)c2c1C(c1cccs1)C(C#N)=C(N)O2 (stereo not given)	-17%	4	6%
S=C(NCc1ccncc1)Nc1cccc(Cl)c1	-1%	.	-2%
O=C(NC1CCCCC1)NC1(C(=O)NCCCN2CCOCC2)CCCCC1	-4%	0	11%
COc1ccnc(CSC(N)=Nc2ccccc2OC)c1	-8%	-4	25µM*
COc1ccc(-n2[nH]c3c4c(ncc3c2=O)CCCCC4)cc1	-3%	.	6%
Cc1ccc2cccc(NC(=S)NC(=O)c3ccccc3)c2n1	-7%	0	?
Cc1ccc(N2C(=O)[C@@H]3C(C(=O)C(c4ccccc4)c4ccccc4)=NN[C@@H]3C2=O)cc1	-14%	-10	22µM*
O=C(Nc1ccc(S(=O)(=O)NCC2CCCO2)cc1)c1ccc(Cl)cc1[N+](=O)[O-] (stereo not given)	.	.	6%
Cc1nnc(SCCCn2c(N3CCN(c4ccccc4)CC3)nc3c2c(=O)[nH]c(=O)n3C)s1	-9%	6	-1%
CN(C)c1ccc(/C=N/NC(=O)c2ccccc2Cl)cc1	-6%	6	?
C=CCNC(=O)/C(=C/c1cn(-c2ccccc2)nc1-c1cccc([N+](=O)[O-])c1)NC(=O)c1ccccc1	.	0	1µM*
O=C(Nc1ccc2ncccc2c1)c1ccccc1Cl	.	.	2%
Cn1c(Cc2cccs2)nnc1SCC(=O)N1CCCc2ccccc21	6%	1	-13%
CCCn1nnc(NC(=O)c2cc(Br)cc(Br)c2OC)n1	.	8	11µM*
COc1cccc(C=NCC(C)N=Cc2cccc(OC)c2O)c1O (stereo not given)	-14%	.	8%
O=S(=O)(CCN(CCS(=O)(=O)C(F)(F)F)CC1CCCO1)C(F)(F)F (stereo not given)	-13%	3	7.1µM*
CCOC(=O)c1c(C)oc2c1cc(NS(=O)(=O)c1ccc(C)cc1)c1ccccc12	.	1	.
CC(NCc1ccc(S(N)(=O)=O)cc1)C(=O)Nc1ccc([N+](=O)[O-])cc1Cl (stereo not given)	.	.	10%
COc1cc(/C=C/[N+](=O)[O-])ccc1OCc1cccc(C(=O)O)c1	.	.	28µM*
O=C1OCCC1Sc1nnnn1-c1ccc(Cl)cc1 (stereo not given)	.	.	1%
COC(=O)NC(c1cccc(C)c1)C(C(C)=O)C(=O)OC (stereo not given)	.	.	7%[13.5 µM]
NC(=O)COC(=O)/C=C/c1ccccc1[N+](=O)[O-]	.	.	-6%
C=CCN1C(=O)/C(=C/c2ccc(O)c(OC)c2)S/C1=N/c1nccs1	-17%	.	1µM*
SMILES	HPGD block	IMPase cell inh	ALDH1A1 block
CSC1=NC(NCCCO)c2c(sc3c2CC(C)(C)OC3)N1 (stereo not given)	?	-11	?
CSc1ccc(NC(=O)Nc2cccn(Cc3ccccc3)c2=O)cc1	.	.	8%
Cc1ccc(S(=O)(=O)Nc2cccc(CP(=O)(c3ccccc3)c3ccccc3)c2)cc1	.	.	24µM*
N#Cc1c(-c2ccccc2Cl)cc(C2CC2)nc1N	.	8	-3%
CNC(=O)CSCc1c(F)cccc1Cl	5%	.	0%
CN(c1ccc(OCc2nnc(-c3ccccc3)o2)cc1)S(=O)(=O)c1ccccc1	7.9µM*	12	5%
Cc1ccc(NS(=O)(=O)c2ccc(NS(=O)(=O)c3cccs3)cc2)cc1	0%	0	2%
C/C=C/c1ccc(OCCn2cncn2)c(OC)c1	-5%	-2	25µM*
[ClH+][Cu][ClH+].[Cu].[OH2+]c1ccc2ccccc2c1CN1CCCCC1.[OH2+]c1ccc2ccccc2c1CN1CCCCC1	-13%	.	1.8µM*
O=C(CCCn1c(=S)[nH]c2ccccc2c1=O)NC1CCCC1	14µM*	-12	?
CCOC(=O)C1(Cc2ccccc2C)CCCN(C(=O)c2cc(C3CC3)[nH]n2)C1 (stereo not given)	.	.	-3%
CSc1nc(N)nc(SCC(=O)C23CC4CC(CC(C4)C2)C3)c1C#N	-18%	.	25µM*
C=CCCCCCCCC(=O)OC	.	.	18µM*
O=C(CCN1C(=O)C2CC=C(Cl)CC2C1=O)NCc1ccccc1 (stereo not given)	-2%	-5	?
CCOC(=O)NC(=O)/C(C=Nc1ccc(Cl)c(Cl)c1Cl)=C(\C)O	-9%	.	-6%
O=C(c1ccco1)N1CCC2(CCCN(c3ccccc3)C2)CC1	-2%	.	?
CN1CCS/C1=C/C=C1\SC(=S)N(CC(=O)O)C1=O	.	.	11µM*
COc1ccc(/C=C/C(=O)NCCCc2ccccc2)cc1	-17%	.	?
O=C(Nc1sc2c(c1C(=O)N1CCOCC1)CCCCC2)c1cccnc1	.	.	22µM*
CCN=C1S/C(=C\c2sccc2C)C(=O)N1CC	-18%	16	?
CCCCCOC(=O)CSc1nc2c(c(=O)[nH]c(=O)n2C)n1CCc1ccccc1	25µM*	-5	25µM*
COc1ccccc1CN1CC[C@@]2(CCCN(C(=O)c3cccc(F)c3)C2)C1	-5%	.	?
COC(=O)CSc1n[nH]c(-c2cccnc2)n1	-11%	5	12%
COC(=O)CN1C(=O)C(O)(CC(=O)c2ccc(C)cc2)c2ccccc21 (stereo not given)	5%	-3	8.9µM*
CCOCCCNC(=O)C(c1ccccc1)N(Cc1cccs1)C(=O)c1ccccc1O (stereo not given)	.	.	-12%
SMILES	HPGD block	IMPase cell inh	ALDH1A1 block
COc1cc(C(c2c(C)[nH][nH]c2=O)c2c(C)[nH][nH]c2=O)ccc1OC(C)C	?	0	14µM*
COC(=O)C(N)Cc1ccc(O)c(O)c1 (stereo not given)	0%	9	3%
COc1ccc(/C=N/N=C2/NC(=O)CC(C(=O)O)S2)cc1 (stereo not given)	-12%	.	9%
Cc1cccc(NC(=O)C2C(c3ccccc3)C2(Cl)Cl)c1 (stereo not given)	.	.	25µM*
Cn1nc(C(F)(F)F)c(/C=N/OC(=O)c2ccccc2Cl)c1SCc1ccccc1Cl	-4%	16	0%
O=C(NCc1ccccc1)c1csc2c1CCCCC2	8.9µM*	11	18µM*
Cc1ccc(N(C(=O)c2csnn2)C(C(=O)NC(C)(C)C)c2ccncc2)cc1 (stereo not given)	-2%	3	0%
Cn1c(NC2CCCCC2)c(N=O)c(=O)n(C)c1=O	.	.	4%
O=C1[C@@H]2C(c3cccnc3)=NO[C@@H]2C(=O)N1c1ccc2ccccc2c1	.	.	1.6µM*
Cc1cc(C(=O)NC(C)c2ccncc2)cs1 (stereo not given)	-5%	-8	-12%
Cc1ccc(NC(=O)CN(C)C(=O)Cn2ncc(Cl)c(Cl)c2=O)cc1	-7%	-3	28µM*
CN(C)c1nc(-c2ccccc2C(F)(F)F)nc2ccccc12	.	.	-6%
CCOC(=O)c1c(C)c(C)n2c1NC(=O)C2	-14%	.	-7%[13.5 µM]
CCN(CC)C(=O)CSc1nc2c(sc(=S)n2CC)c(=O)n1-c1ccccc1	-4%	10	?
O=c1c(-c2ccc(F)c(F)c2)nc2cncnc2n1Cc1ccc(F)cc1	-14%	.	-13%
Cc1nc(NC(=O)CC(C)C)sc1-c1csc(Nc2ccc(Cl)cc2)n1	?	17	?
O=C(/C(Br)=C/Nc1cc(Cl)ccc1Cl)C(F)(F)F	?	.	16µM*
CCOC(=O)c1ccc(COc2ccc(C(C)C)cc2)o1	.	.	-7%
Cc1ccccc1C(=O)NC(=S)Nc1ccc(S(=O)(=O)N(C)c2ccccc2)cc1	-8%	7	18µM*
Cc1ccccc1CSCCC(=O)NCCC1=CCCCC1	13µM*	1	-37%
COc1ccc(NCc2nnc(SCC(=O)Nc3cc(C(F)(F)F)ccc3Cl)o2)cc1	-14%	10	28µM*
COc1ccc(NC(=S)c2ccncc2)cc1	-5%	.	-1%
COc1cccc(C(=O)N2c3ccc(C)cc3C(C)(c3ccccc3)CC2(C)C)c1 (stereo not given)	.	2	.
